# PubChem BioAssay (Tox21)
# Inconclusive results are not listed. The source made the active and inactive calls. The call rests on the fitted dose curve; in most records, active means well fitted curve in the direction sought with a large enough effect in the repeat runs; inconclusive means weak or mixed curves; inactive means no such curve, though single readings can be large; an effect the other way counts as inactive or inconclusive.
# Assay: qHTS assay to identify small molecule agonists of the RXR signaling pathway - cell viability counter screen (AID 1159529); further: nearly all actives have a fitted effect of over 50% in size; further: potency means the concentration at half of the fitted maximal effect;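 on activity change, negative = cytotoxicity: HEK 293T cells carrying an RXR-alpha UAS beta-lactamase reporter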
# Settings: RXR-alpha-bla HEK293T viability, CellTiter-Glo, 16 h; series mostly up to 76.8 µM; activity change, negative = cytotoxicity: at the top concentration
# In short: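 RXR-alpha-UAS-bla HEK 293T cells in medium with 2% charcoal-stripped FBS were preincubated 5 hr, then exposed to compounds for 16 hr at 37 C. Viability was read as CellTiter-Glo luminescence after 30 min at room temperature.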
# On the % scale 0 is the no-effect control and ±100 the full control effect.
Compound,"activity change, negative = cytotoxicity",Potency
Cc1ccc(NC=O)c(C)c1,-3.95% (inactive),
CC(=O)Nc1ccccc1O,5.73% (inactive),
C=CC(O)CCCCC (centres undefined),-1.26% (inactive),
CC(=O)OCC(=O)[C@@]1(O)CC[C@H]2[C@@H]3CCC4=CC(=O)C=C[C@]4(C)[C@@]3(F)[C@@H](O)C[C@@]21C,2.78% [at 35.3 µM] (inactive),
O=C(O)CNc1ccccc1,-4.29% (inactive),
O=C(Nc1ccccc1)c1cc([N+](=O)[O-])ccc1Cl,-7.06% (inactive),
C=CC(C)CCC=C(C)C (centres undefined),7.35% (inactive),
OCCCO,0.338% (inactive),
CCCCOC(=O)CC#N,-19.9% (inactive),
CC(C)Oc1ccccc1O,9.97% (inactive),
FC1(F)C(F)(F)C(F)(F)C2(F)C(F)(C1(F)F)C(F)(F)C(F)(F)C1(F)C(F)(F)C(F)(F)C(F)(F)C(F)(F)C12F (centres undefined),9.22% (inactive),
CCCCCCCCCCCCSC#N,-4.94% (inactive),
CNc1ccccc1,-0.0941% (inactive),
CC(C)(C(=O)O)c1ccc(C(O)CCCN2CCC(C(O)(c3ccccc3)c3ccccc3)CC2)cc1 (centres undefined),5.93% [at 35.3 µM] (inactive),
CCCCC(CC)COCCC#N (centres undefined),5.32% (inactive),
C=C(C)C(=O)OCCCCCCCCCCOC(=O)C(=C)C,-9.29% (inactive),
Nc1cccc2c(=O)[nH][nH]c(=O)c12,,5.52 µM (active)
Cc1cc(N)n(-c2ccccc2)n1,6.9% (inactive),
CC[C@H](NC(C)C)[C@H](O)c1ccc(O)c2[nH]c(=O)ccc12,0.423% [at 35.3 µM] (inactive),
CC(O)C(C)O (centres undefined),3.4% (inactive),
NC(=O)c1ccccc1C(N)=O,,34.8 µM (active)
O=Cc1ccc(Cl)c([N+](=O)[O-])c1,-6.95% (inactive),
O=C(OCCOCCOCCOC(=O)c1ccccc1)c1ccccc1,-10.4% (inactive),
CC1(C)CC(=O)CC(C)(C)N1,-9.8% (inactive),
CO[C@@H]1COCC[C@@H]1N[C@@H]1CC[C@@](C(=O)N2CCc3ncc(C(F)(F)F)cc3C2)(C(C)C)C1,4.83% (inactive),

# Assay: qHTS assay to identify small molecule antagonists of the retinoid acid receptor (RAR) signaling pathway - cell viability counter screen (AID 1159551); further: nearly all actives have a fitted effect of over 35% in size
# Settings: C3RL4 cells viability, ATP luminescence (CellTiter-Glo), 6 h; series mostly up to 92.4 µM; activity change, negative = cytotoxicity: at the top concentration
# In short: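 Luminescent ATP quantitation (CellTiter-Glo) gave cell viability in C3RL4 cells exposed to test chemicals for 6 h at 37 C alongside 1 uM final retinol.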
row,Compound,"activity change, negative = cytotoxicity"
1,Cc1ccc(NC=O)c(C)c1,2.67% (inactive)
2,CC(CN=Cc1ccccc1O)N=Cc1ccccc1O (centres undefined),-0.126% (inactive)
3,CCC(C)CCCC(C)(C)O (centres undefined),2.31% (inactive)
4,CO[C@@H]1[C@@H](O[C@@H]2O[C@H](C)[C@@H](O[C@H]3C[C@@](C)(O)[C@@H](O)[C@H](C)O3)[C@H](N(C)C)[C@H]2O)[C@@H](CC=O)C[C@@H](C)[C@@H](O[C@@H]2CC[C@H](N(C)C)[C@@H](C)O2)/C=C/C=C/C[C@@H](C)OC(=O)C[C@H]1OC(C)=O,0.555% [at 42.5 µM] (inactive)
5,CC(=O)Nc1ccccc1O,2.75% (inactive)
6,CCCCOC(=O)C(C)Oc1ccc(Oc2ccc(C(F)(F)F)cn2)cc1 (centres undefined),1.68% (inactive)
7,C=CC(O)CCCCC (centres undefined),-1.73% (inactive)
8,CC(=O)OCC(=O)[C@@]1(O)CC[C@H]2[C@@H]3CCC4=CC(=O)C=C[C@]4(C)[C@@]3(F)[C@@H](O)C[C@@]21C,-1.1% [at 42.5 µM] (inactive)
9,O=C(O)CNc1ccccc1,-0.919% (inactive)
10,O=C(Nc1ccccc1)c1cc([N+](=O)[O-])ccc1Cl,3.73% (inactive)
11,C=CC(C)CCC=C(C)C (centres undefined),0.596% (inactive)
12,CC1=C(C)C(=O)C(CCCCC#CCCCC#CCO)=C(C)C1=O,-2.7% [at 42.5 µM] (inactive)
13,CCCCCCCCC(=O)OCC(C)OC(=O)CCCCCCCC (centres undefined),-1.82% (inactive)
14,Cc1cc(C)n(CO)n1,-0.442% (inactive)
15,OCCCO,0.192% (inactive)
16,CCCCOC(=O)CC#N,-0.105% (inactive)
17,CCN(CCCCOC(=O)c1ccc(OC)c(OC)c1)C(C)Cc1ccc(OC)cc1 (centres undefined),0.133% [at 42.5 µM] (inactive)
18,C[C@H](CN1CCCC1)C(=O)c1ccc(C(F)(F)F)cc1,-0.251% [at 42.5 µM] (inactive)
19,CC(C)Oc1ccccc1O,0.806% (inactive)
20,FC1(F)C(F)(F)C(F)(F)C2(F)C(F)(C1(F)F)C(F)(F)C(F)(F)C1(F)C(F)(F)C(F)(F)C(F)(F)C(F)(F)C12F (centres undefined),-0.697% (inactive)

row,Compound,"activity change, negative = cytotoxicity"
1,CCCCCCCCCCCCSC#N,-0.443% (inactive)
2,CNc1ccccc1,1.62% (inactive)
3,CC(C)(C(=O)O)c1ccc(C(O)CCCN2CCC(C(O)(c3ccccc3)c3ccccc3)CC2)cc1 (centres undefined),6.45% [at 42.5 µM] (inactive)
4,CCCCC(CC)COCCC#N (centres undefined),-1.26% (inactive)
5,O=C1OC(=O)C2CC=CCC12 (centres undefined),-0.102% (inactive)
6,C=CCCC,1.02% (inactive)
7,C=C(C)C(=O)OCCCCCCCCCCOC(=O)C(=C)C,0.392% (inactive)
8,CC(O)CN (centres undefined),3% (inactive)
9,COC(=O)C(C)(C)C,-0.501% (inactive)
10,Nc1cccc2c(=O)[nH][nH]c(=O)c12,-3.01% (inactive)
11,Cc1cc(N)n(-c2ccccc2)n1,-0.207% (inactive)
12,CC[C@H](NC(C)C)[C@H](O)c1ccc(O)c2[nH]c(=O)ccc12,-1.88% [at 42.5 µM] (inactive)
13,CC(O)C(C)O (centres undefined),-1.51% (inactive)
14,NC(=O)c1ccccc1C(N)=O,0.792% (inactive)
15,O=Cc1ccc(Cl)c([N+](=O)[O-])c1,-9.24% (inactive)
16,O=C(OCCOCCOCCOC(=O)c1ccccc1)c1ccccc1,-0.0873% (inactive)
17,CCCN(C1CCN(C(=O)C2CCNCC2)CC1)[C@@H]1CCc2ccc(OC)cc2C1,0.0327% (inactive)
18,CC1(C)CC(=O)CC(C)(C)N1,-2.91% (inactive)
19,CO[C@@H]1COCC[C@@H]1N[C@@H]1CC[C@@](C(=O)N2CCc3ncc(C(F)(F)F)cc3C2)(C(C)C)C1,-1.43% (inactive)
